Screening data: PubChem, several laboratories
ABCB6 inh MLPCN – blocks the human ABCB6 transporter; hit rate 0.19% among 360,000; fluorescence ratio to DMSO, % at 10 µM; K562-ABCB6 porphyrin accumulation, flow cytometry, 1 h; hits give low values;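 active = fluorescence ratio to DMSO below 75%, the collection mean minus 3 SD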;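 also: signal is porphyrin accumulated inside mitochondria; 100% equals median channel fluorescence of DMSO control wells; lower ratio means ABCB6 inhibition with less porphyrin fluorescence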
DAGLB inhibitor – diacylglycerol lipase beta (human) inhibition | Q8NCG7 | HEK293T DAGLB membrane lysate, EnzChek fluorogenic substrate | inhibition, % at 5.17 µM | hit rate 0.059% among 340,000; in the data active = inhibition above about 34%;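 also: 0% = enzyme with vehicle and 100% = wells lacking enzyme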
TMEM16A inh – inhibitors of mouse TMEM16A calcium-activated chloride channel; HEK293 TMEM16A/YFP iodide influx fluorescence, ionomycin; normalized B-score (activity score, 25-100; higher = stronger inhibition) at 10 µM; hit rate 1.2% among 310,000;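 active = ratio plate-corrected score three or more library SD toward inhibition, starting fluorescence score within five deviations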;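 also: score derived from kinetic fluorescence span divided by baseline fluorescence per well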
Target sequence (Q8BHY3 whole entry, looked up): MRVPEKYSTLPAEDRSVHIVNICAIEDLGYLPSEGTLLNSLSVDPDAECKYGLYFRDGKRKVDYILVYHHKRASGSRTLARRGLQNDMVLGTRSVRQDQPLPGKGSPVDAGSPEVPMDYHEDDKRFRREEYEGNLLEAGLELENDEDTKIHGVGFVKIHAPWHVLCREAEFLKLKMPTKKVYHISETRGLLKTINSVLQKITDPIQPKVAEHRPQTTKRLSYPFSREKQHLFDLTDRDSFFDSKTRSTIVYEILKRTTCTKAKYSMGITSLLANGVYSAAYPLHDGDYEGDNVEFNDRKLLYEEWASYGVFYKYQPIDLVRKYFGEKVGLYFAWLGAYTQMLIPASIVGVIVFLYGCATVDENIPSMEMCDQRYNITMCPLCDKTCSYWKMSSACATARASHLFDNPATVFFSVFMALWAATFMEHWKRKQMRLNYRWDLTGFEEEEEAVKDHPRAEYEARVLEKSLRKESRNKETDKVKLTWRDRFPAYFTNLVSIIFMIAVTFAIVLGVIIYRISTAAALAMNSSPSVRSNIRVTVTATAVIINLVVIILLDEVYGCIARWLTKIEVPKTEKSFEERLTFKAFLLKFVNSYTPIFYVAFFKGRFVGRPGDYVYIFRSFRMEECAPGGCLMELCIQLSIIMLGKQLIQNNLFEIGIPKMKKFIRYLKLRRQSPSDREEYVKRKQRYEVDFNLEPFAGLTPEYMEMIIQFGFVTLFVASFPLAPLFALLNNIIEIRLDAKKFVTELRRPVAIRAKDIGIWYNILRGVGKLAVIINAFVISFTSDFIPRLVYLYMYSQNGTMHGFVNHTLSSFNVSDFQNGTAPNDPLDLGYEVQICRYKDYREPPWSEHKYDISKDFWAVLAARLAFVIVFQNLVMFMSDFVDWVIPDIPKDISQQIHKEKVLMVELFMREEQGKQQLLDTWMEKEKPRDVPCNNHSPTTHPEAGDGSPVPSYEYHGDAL
TMEM16A act – activators or potentiators of mouse TMEM16A chloride channel; Q8BHY3; HEK293 TMEM16A/YFP-H148Q/I152L, iodide quench fluorescence; hits give low values; B-score at 10 µM; hit rate 0.3% among 340,000; AID 623877;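 active = fluorescence-ratio B-score plate-corrected deviation score at least 3 library SD below zero, with starting fluorescence score within 5 deviations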;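 also: channel opened by trigger with iodide after compound preincubation; score built on the fluorescence ratio of max minus min over baseline; more negative score means more quench and so TMEM16A activation or potentiation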
hiPSC survival – hiPSC single-cell survival enhancement; ATPlite luminescence; 100% = ROCK inhibitor wells, 0% = DMSO; survival enhancement, % at 20 µM; hit rate 0.044% among 360,000; AID 602274; in the data active = survival enhancement above about 18%;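 also: cells exposed to compounds for 16 hours before the ATP read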
Numbers without * were called inactive; i = inactive; · = not tested or not shown. Rows were chosen to be rich in hits. Some 1.5% of all compounds tested hit in one or more screens of this group.

SMILES	ABCB6 inh MLPCN	DAGLB inhibitor	TMEM16A inh	TMEM16A act	hiPSC survival
O=C(c1ccc2ccccc2c1)C1CCCN(C(=O)c2cnccn2)C1 (stereo unspecified)	101.0	-3.2	i	-4.61*	0.7
N#C/C(C(N)=O)=c1/ccc2c(c1)N1C3=C(CCCC3)CC3CCCCC31N=2 (stereo unspecified)	·	·	i	·	·
CCN(CC)S(=O)(=O)c1cccc(NC(=O)Nc2cccc(C(F)(F)F)c2)c1	89.0	-4.3	100*	i	-3.2
O=C(COc1ccccc1)Nc1nc(-c2ccc(S(=O)(=O)N3CCOCC3)cc2)cs1	92.0	-6.3	i	i	-2.0
O=S(=O)(c1cccc2cnccc12)N1CCCNCC1	99.0	-1.6	i	i	57.7*
CCN(CC)c1ccc(C=C2SC(=S)NC2=O)cc1	700.0	-78.5	·	-5.07*	-1.2
O=C(CSc1nc2nc(-c3cccs3)cc(C(F)(F)F)c2c(=O)[nH]1)Nc1ccc(F)c(F)c1	111.0	21.9	25*	i	2.6
CC(C)(C)c1ccc(C(=O)N2CCC2(C)C(=O)Nc2cccc3ncccc23)cc1 (stereo unspecified)	98.0	·	·	·	2.6
O=C(Cn1nc(-c2ccccc2Cl)ccc1=O)Nc1ccc(Br)cc1	95.0	-0.2	i	-30.1*	-0.1
C=CCOC(=O)c1ccc(N2CCN(c3ccccc3)CC2)nc1	97.0	-7.4	i	i	1.5
CC1CCN(S(=O)(=O)c2ccc3c(c2)CC(C)N3C(=O)C2CCC2)CC1 (stereo unspecified)	96.0	-4.7	25*	i	0.3
Brc1ccccc1OCCCCn1cnc2ccccc21	94.0	-8.2	100*	i	-0.5
O=C1c2ccccc2S(=O)(=O)N1CC(O)COc1ccc(Br)cc1 (stereo unspecified)	73.0*	-3.9	i	i	1.3
COc1cccc(C2CC(=O)N3CN(c4cccc(Cl)c4C)CSC3=C2C#N)c1OC (stereo unspecified)	98.0	2.5	i	i	27.1*
CCOC(=O)c1c(-c2cc(OC)c(OC)c(OC)c2)csc1N	96.0	-6.4	·	·	20.8*
COc1ccc(NC(=O)NNC(=O)c2ccc(-c3ccccc3)cc2)cc1	110.0	1.0	i	i	-0.3
COc1ccc(CCN(C)C(=O)COc2ccc(C(=O)c3ccccc3)cc2)cc1OC	95.0	1.8	i	i	0.0
Cc1ccc(NC(=O)CSc2ccccc2)cc1S(=O)(=O)N1CCCCC1	94.0	-6.9	·	i	1.3
CCOc1ccc(NC(=O)C2CC(=O)N3CCCN=C3S2)cc1 (stereo unspecified)	97.0	2.2	i	i	-1.7
CSc1nnc(N2C(=O)C(O)=C(C(=O)c3ccco3)C2c2ccccc2F)s1 (stereo unspecified)	104.0	1.0	i	-4.76*	-0.3
Cc1cccc(C)c1OCC(=O)Nc1cccc(NC(=O)c2ccco2)c1	105.0	-1.2	100*	i	-0.6
CN(CC(=O)Nc1ccc(Cl)c(Cl)c1)CC(=O)N1CCc2ccccc21	99.0	-2.3	·	·	1.5
CCOC(=O)[C@]12CCC=C1N(Cc1ccc(Cl)cc1Cl)C(=O)[C@H](CC(=O)NCCCN1CCCC1=O)C2	88.0	·	·	·	-0.2
Cc1ccc(-c2nn3c(C)nnc3s2)cc1NC(=O)C(C)C	93.0	-2.9	i	i	0.7
CC(C)Cn1c(SC(C)C(=O)NCC2CCCO2)nc2ccc(Cl)cc2c1=O (stereo unspecified)	92.0	-2.4	·	-25.1*	-0.5
SMILES	ABCB6 inh MLPCN	DAGLB inhibitor	TMEM16A inh	TMEM16A act	hiPSC survival
COc1ccc(NC(=O)CN(C)CC(=O)c2[nH]c(C)c(C(C)=O)c2C)cc1	99.0	-1.5	·	i	0.0
CCOc1ccc2c(c1)s/c(=N\S(=O)(=O)c1ccc(OC)cc1)n2C(F)F	95.0	-10.6	25*	i	-0.1
Cc1cccc(OCCCc2c(C)n[nH]c2C)c1	80.0	0.1	i	i	-1.8
CCOC(=O)N1CCN(S(=O)(=O)c2ccc3c(c2)CCN3C(=O)C2CC2)CC1	93.0	0.9	i	-18.4*	-0.6
Cc1ccc(NC(=O)CN(C)C(=O)CSc2nc3ccccc3c(=O)n2Cc2ccco2)cc1	90.0	-2.0	100*	i	-1.4
Cc1ccc(-c2nc3c(Cl)cc(Cl)cc3c(=O)n2O)cc1	104.0	1.7	100*	i	-0.2
Cc1ccc(SCCC(=O)OCC(=O)Nc2ccc(S(N)(=O)=O)cc2)cc1	99.0	-1.4	i	-4.91*	-0.7
Cc1nc(SC(C)C(=O)NC2CCCC2)c2ccccc2n1 (stereo unspecified)	102.0	-1.8	·	-30.7*	0.4
Cc1ccc(NC(=O)c2ccc(OCC3CCCO3)cc2)cc1 (stereo unspecified)	96.0	0.0	i	i	-1.4
CCCn1c(CC)nc([N+](=O)[O-])c1Sc1ncn[nH]1	94.0	-1.1	·	·	-0.7
O=C(NCCOc1ccc(F)cc1)c1ccccc1SCc1ccccc1	97.0	-4.9	25*	i	-2.2
CO/N=C/C(c1ncc(C(F)(F)F)cc1Cl)S(=O)(=O)c1ccccc1 (stereo unspecified)	96.0	-6.6	i	i	-0.5
C[C@@H]1CN([C@H](C)CO)C(=O)CCCn2nncc2CO[C@H]1CN(C)S(C)(=O)=O	100.0	-2.7	·	·	3.9
O=C(CCCl)N1c2ccccc2C=Cc2ccccc21	105.0	-1.6	·	i	-0.3
O=[N+]([O-])c1c(Nc2ccccc2O)ccc2nonc12	95.0	6.3	i	i	-0.3
CN(C)Cc1c(O)ccc2occ(C(=O)c3ccccc3)c12	89.0	-1.6	25*	i	0.8
CN1OC[C@@H]2C(=O)N3CCc4c([nH]c5ccccc45)[C@@H]3C[C@@H]21	105.0	-5.6	·	·	3.8
O=C(OCC(=O)N1CCOCC1)c1cccc(F)c1	102.0	2.9	i	i	0.4
Cc1ccc2nc(N3C(=O)C(O)=C(C(=O)c4ccco4)C3c3ccc(O)cc3)sc2c1 (stereo unspecified)	226.0	7.0	25*	i	0.7
CCn1nc(C)c(NC(=O)/C=C/c2ccc(OC)c(COc3ccc(Cl)cc3Br)c2)c1C	87.0	-2.7	i	i	0.5
Cc1ccccc1NC(=O)CSc1nnc(-c2ccco2)c(-c2ccco2)n1	101.0	1.7	25*	i	-1.4
